From PubChem BioAssay
Only some compounds are listed: those with a hit (about 6.6% of all), similar ones and a draw of the others.
FBA Mtb inh: inhibitors of M. tuberculosis fructose-bisphosphate aldolase; P9WQA3; purified M. tuberculosis FBA, fluorescence read-out; inhibition, % at 1 µM; hit rate 2.3% among 360,000; AID 588726; in the data active means inhibition above about 27%;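 further: 0% = vehicle and 100% = reference inhibitor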
BoNT F protease: inhibitors of Botulinum neurotoxin F light chain protease; Multiplex microsphere protease cleavage assay, flow cytometry; inhibition, % at 10 µM; hit rate 0.22% among 360,000; AID 588497; in the data active means inhibition above about 35%, passing the limit was not always enough; inconclusive means no clear call, values can overlap the other calls; further: plate controls were buffer without enzyme for full effect and enzyme alone for no effect
Bead autofluor: compound fluorescence in toxin protease inhibitor counterscreen | hit rate 3.1% among 360,000 | compound autofluorescence counterscreen, microsphere flow cytometry; hits give high values | fluorescence intensity (no concentration beside the values) | AID 624483; in the data active means fluorescence intensity above about 16000; inconclusive means no clear call, values can overlap the other calls
Anthrax LF prot: blocks Bacillus anthracis lethal factor protease. P15917. multiplex microsphere protease cleavage assay, LF. inhibition, % at 10 µM. hit rate 0.12% among 360,000. AID 588501; further: plate controls were buffer without enzyme for full effect and enzyme alone for no effect
Target sequence (P15917 whole entry, looked up): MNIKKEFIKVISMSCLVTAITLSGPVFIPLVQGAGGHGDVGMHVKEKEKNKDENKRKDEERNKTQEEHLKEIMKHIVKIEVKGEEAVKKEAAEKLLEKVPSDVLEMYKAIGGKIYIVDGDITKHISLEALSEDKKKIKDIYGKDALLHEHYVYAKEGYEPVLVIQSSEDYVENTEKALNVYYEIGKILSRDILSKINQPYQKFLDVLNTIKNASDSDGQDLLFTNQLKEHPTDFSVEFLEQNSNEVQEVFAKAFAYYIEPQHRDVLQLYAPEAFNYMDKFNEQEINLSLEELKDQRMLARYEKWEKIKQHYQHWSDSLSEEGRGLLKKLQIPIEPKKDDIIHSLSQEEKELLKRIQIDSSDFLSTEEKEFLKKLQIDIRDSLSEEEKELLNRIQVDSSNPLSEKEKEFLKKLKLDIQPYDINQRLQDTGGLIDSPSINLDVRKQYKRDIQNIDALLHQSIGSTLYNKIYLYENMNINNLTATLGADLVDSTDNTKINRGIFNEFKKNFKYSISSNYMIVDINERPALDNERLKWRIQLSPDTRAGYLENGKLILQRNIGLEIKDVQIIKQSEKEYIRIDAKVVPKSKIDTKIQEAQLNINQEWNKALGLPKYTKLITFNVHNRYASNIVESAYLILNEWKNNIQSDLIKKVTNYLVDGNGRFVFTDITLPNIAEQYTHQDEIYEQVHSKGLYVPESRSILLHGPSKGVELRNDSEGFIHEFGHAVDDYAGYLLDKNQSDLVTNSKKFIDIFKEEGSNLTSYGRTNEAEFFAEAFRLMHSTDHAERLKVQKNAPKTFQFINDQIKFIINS
GDH-TPI counter: GDH-TPI coupled enzyme inhibition counter-screen; GDH-TPI coupled enzyme counterscreen, NADH absorbance; inhibition, % at 4.8 µM; hit rate 1.2% among 360,000; AID 588335; in the data active means inhibition above about 30%;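 further: 0% = DMSO wells and 100% = wells lacking the enzyme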
BoNT A protease: inhibitors of Botulinum neurotoxin A light chain protease; inhibition, % at 10 µM; multiplex microsphere protease substrate cleavage, flow cytometry; AID 588499; hit rate 0.17% among 360,000; further: plate controls were buffer without enzyme for full effect and enzyme alone for no effect
Numbers without * were called inactive; ? = inconclusive; . = no result shown. Unless noted, no stated cut-off is given here; in the data, active means inhibition above about 30%; inconclusive means no clear call, values can overlap the other calls; inactive means below that.

SMILES	FBA Mtb inh	BoNT F protease	Bead autofluor	Anthrax LF prot	GDH-TPI counter	BoNT A protease
Clc1ccc(CSc2snnc2-c2ccccc2)cc1	0.0	?	?	?	3.4	?
COc1ccc(C2c3c4c(n(C)c3CCN2C)CCN(C)C4c2ccc(OC)cc2)cc1 (stereo unspecified)	0.5	-0.6	16735*	-2.4	6.2	-0.6
CN(C)c1ccc(/C=N/NC(=O)C(O)(c2ccccc2)c2ccccc2)o1	0.2	-1.4	16827*	-2.0	16.7	?
Cc1cc(C)c2c(N)c(C(=O)c3ccc(Cl)cc3)sc2n1	-1.8	3.2	2536	0.3	9.6	0.0
Cc1ccc(S(=O)(=O)N2CCN(C(=O)CCC(=O)NCc3ccc(F)cc3)CC2)cc1	1.1	4.0	6561	-2.4	-2.2	0.4
COc1ccc(C=CC(=O)c2ccc([N+](=O)[O-])cc2)cc1	-0.6	-1.4	4059	-4.9	3.4	-0.4
C/C(=C\COc1cc(=O)[nH]c2ccccc12)CCC(O)C(C)(C)O (stereo unspecified)	3.2	1.8	5561	-2.8	-4.9	0.3
COCCNC(=O)CN(Cc1ccc(Cl)cc1)S(C)(=O)=O	1.5	0.5	20349*	-0.5	-3.1	1.1
CCC(CC)C(=O)Nc1cccc(C(=O)NCCc2ccc(S(N)(=O)=O)cc2)c1	1.8	-0.4	23028*	1.0	14.7	-1.2
CC(=O)n1cc(C2C(=O)CC(C)(C)CC2=O)c2ccccc21	-3.1	5.9	21921*	-2.1	-2.5	2.9
Cc1cc(Nc2ccccc2N2CCOCC2)n2ncnc2n1	2.4	-1.0	16563*	-2.2	8.2	-0.3
C=CCN(CC(=O)O)S(=O)(=O)c1ccccc1C(F)(F)F	-2.2	-1.7	4174	1.9	8.6	0.0
CCOc1ccc(C2=CSC3=NCCN23)cc1Cl	1.9	?	4436	4.7	-3.5	-2.4
COc1ccc(C)c(NC(=O)C2CC(=O)NC3=C2C(=O)CCC3)c1 (stereo unspecified)	1.5	-4.9	4765	4.2	-0.5	0.5
S=C(NCC1CCCO1)Nc1cc(Cl)c(Cl)cc1Cl (stereo unspecified)	2.5	-9.2	4352	3.7	-7.0	-0.6
CC(C)Cc1nc(NCCN2CCOCC2)c(C#N)c2c1COC(C)(C)C2	4.5	-8.1	3441	2.5	13.0	-0.3
Cc1ccc(S(=O)(=O)N2CCOC2CNC(=O)C(=O)NCc2ccccn2)cc1 (stereo unspecified)	1.8	-9.6	6378	4.0	-1.0	-2.9
CCN1C(=O)N/C(=C/c2cc(C)n(Cc3ccccc3)c2C)C1=O	2.0	-2.9	2089	1.6	31.9*	0.1
Cc1cc(S(=O)(=O)Nc2ccc(C(=O)NCc3ccncc3)cc2)ccc1F	-2.3	?	5863	?	-6.5	?
COc1ccccc1C(=O)Nc1nnc(-c2ccco2)s1	1.1	-1.2	8085	1.6	32.7*	-0.4
CN(C)S(=O)(=O)c1ccc(S(=O)(=O)NCc2ccc3c(c2)OCO3)cc1	3.2	38.0*	2948	1.8	0.4	4.0
Cc1cccc(CNc2ccc(C(CC(N)=O)NC(=O)c3cccc(Br)c3)cc2[N+](=O)[O-])c1 (stereo unspecified)	-1.9	-0.1	3837	-2.3	11.2	0.1
O=C(/C=C/c1ccccc1)NCc1ccco1	0.1	2.8	4277	-9.0	9.2	1.1
O=C(Nc1ccc(-n2nncc2-c2ccco2)cc1)c1cccc(F)c1	-1.2	-15.2	12002	-4.8	-4.3	-1.0
CC(=O)Cc1nsc(NC(=O)c2cc(-c3ccc(Cl)c(Cl)c3)oc2C)n1	3.4	-4.3	23305*	-3.4	10.9	-3.2
SMILES	FBA Mtb inh	BoNT F protease	Bead autofluor	Anthrax LF prot	GDH-TPI counter	BoNT A protease
C=CCNC(=O)CSc1nnc(-c2cccs2)o1	7.5	-0.1	2089	-2.0	6.8	-0.3
CCCCC1CCC(C(=O)N(C)CC(=O)Nc2cccc(OC)c2)CC1 (stereo unspecified)	-3.3	6.3	5253	-0.8	-2.9	6.0
CCN(CC)S(=O)(=O)c1ccc(C(=O)NCc2nnc(SCC(=O)OC)n2C)cc1	1.3	14.9	18096*	0.8	13.1	13.5
Cc1ccc(S(=O)(=O)N2C[C@H]3C(=O)C[C@@H](c4cccs4)N(S(=O)(=O)c4ccc(C)cc4)[C@H]3C[C@H]2c2ccccc2)cc1	1.6	-4.5	4069	-1.3	.	0.1
O=C(N/N=C/c1ccco1)c1cc(-c2cccc(Br)c2)nc2ccccc12	-0.6	-1.2	9261	-0.4	40.7*	-1.0
Cc1ccc(/C=C/C(=O)Nc2nccs2)o1	0.5	-7.3	7462	-6.4	51.6*	-0.6
Cc1c(OCC(=O)NCCN2CCOCC2)ccc2c1oc(=O)c1ccccc12	124.0*	.	.	.	13.9	.
Cc1ncc2c(c1OC(=O)c1ccccc1)COC(C)(C)OC2	2.2	-3.6	23118*	-1.2	0.6	?
